Experimental findings from PubChem BioAssay (NCATS) are described below.

The nature of experiment [1]: qHTS drug screen for cell cycle checkpoint inhibitors in PARPi-resistant BRCA-mutant ovarian cancer cell lines. (AID 1963452; calls by dose curve). The conditions noted are these: PEO1/OlaR viability, CellTiter-Glo luminescence, 96 h, stronger effect = lower value. A digest of the protocol:
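PEO1, PEO4 and PEO1/OlaR ovarian cancer cells, 600 per well, exposed 96 h at 37C to a dilution series. Viability read by CellTiter-Glo luminescence, normalized to DMSO and empty wells; activity summarized as Z-AUC.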
A general note: Quantitative high-throughput screening tests each substance at several concentrations.

Experiment [2] is described as follows: qHTS profiling for inhibitors of Plasmodium falciparum proliferation (AID 504749).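 For activity, negative = inhibition: 0% = DMSO vehicle and full inhibition = artemisinin control.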 For all read-outs here: nearly all actives have a fitted effect of over 60% in size. Note: potency is the fitted concentration of half-maximal effect. As to conditions: P. falciparum in erythrocytes, SYBR Green DNA, 72 h; for activity, negative = inhibition: at 28.7 µM (top of the series). Summed up:
(§1)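 Parasite proliferation within erythrocytes, 72 h exposure. Endpoint: SYBR Green I fluorescence after overnight lysis at room temperature. Controls: 0.29 uM artemisinin, DMSO.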

The test system of the next experiment is 3D7. Described as above. The conditions noted are these: P. falciparum in erythrocytes, SYBR Green DNA, 72 h; series mostly up to 28.7 µM. A digest of the protocol: as §1
In a further experiment the test system is 7G8. The experiment is described as above. The conditions noted are these: P. falciparum in erythrocytes, SYBR Green DNA, 72 h; series mostly up to 28.7 µM. Summed up: as §1
For another experiment, the system named is AA1029. The description is as above. As to conditions: P. falciparum in erythrocytes, SYBR Green DNA, 72 h; series mostly up to 28.7 µM. A digest of the protocol: as §1
Another experiment has as its system AS120. The experiment is described as above. As to conditions: P. falciparum in erythrocytes, SYBR Green DNA, 72 h; series mostly up to 28.7 µM. A digest of the protocol: as §1
The test system of the next experiment is ATS189. Described as above. As to conditions: P. falciparum in erythrocytes, SYBR Green DNA, 72 h; series mostly up to 28.7 µM. A digest of the protocol:
as §1

The next experiment concerns ATS95. Described as above. The conditions noted are these: P. falciparum in erythrocytes, SYBR Green DNA, 72 h; series mostly up to 28.7 µM. Summed up: as §1
For a further experiment, the system named is C2A. The description is as above. The conditions noted are these: P. falciparum in erythrocytes, SYBR Green DNA, 72 h; series mostly up to 28.7 µM. A digest of the protocol:
as §1

The subject of the next experiment is CP185. Described as above. As to conditions: P. falciparum in erythrocytes, SYBR Green DNA, 72 h; series mostly up to 28.7 µM. Summed up: as §1
The subject of a further experiment is CP191. The experiment is described as above. As to conditions: P. falciparum in erythrocytes, SYBR Green DNA, 72 h; series mostly up to 28.7 µM. A digest of the protocol:
as §1

The test system of a further experiment is CP192. The description is as above. The conditions noted are these: P. falciparum in erythrocytes, SYBR Green DNA, 72 h; series mostly up to 28.7 µM. A digest of the protocol:
as §1

The next experiment deals with CP194. Described as above. The conditions noted are these: P. falciparum in erythrocytes, SYBR Green DNA, 72 h; series mostly up to 28.7 µM. A digest of the protocol: as §1
The subject of another experiment is CP201. The experiment is described as above. The conditions noted are these: P. falciparum in erythrocytes, SYBR Green DNA, 72 h; series mostly up to 28.7 µM. A digest of the protocol:
as §1

For the next experiment, the system named is CP211. The experiment is described as above. The conditions noted are these: P. falciparum in erythrocytes, SYBR Green DNA, 72 h; series mostly up to 28.7 µM. Summed up: as §1
A further experiment concerns CP215. The description is as above. The conditions noted are these: P. falciparum in erythrocytes, SYBR Green DNA, 72 h; series mostly up to 28.7 µM. Summed up:
as §1

The test system of a further experiment is CP217. The experiment is described as above. As to conditions: P. falciparum in erythrocytes, SYBR Green DNA, 72 h; series mostly up to 28.7 µM. A digest of the protocol:
as §1

In another experiment the test system is CP237. Described as above. As to conditions: P. falciparum in erythrocytes, SYBR Green DNA, 72 h; series mostly up to 28.7 µM. Summed up: as §1
Experiment [3] in a line: qHTS for identification of novel therapeutic agents for treatment of microphthalmiaassociated transcription factor (MiT) renal cell carcinoma (RCC) (AID 1963991). The conditions noted are these: CellTiter-Glo, 48 h, stronger effect = lower value. A digest of the protocol:
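Three TFE3-fusion RCC cell lines (UOK109, UOK124, UOK145), 500 cells/well, were exposed to the 1912-compound MIPE 4.0 library for 48 hours at 37 C. Viability was read by CellTiter-Glo luminescence, normalised to DMSO (100%) and empty wells (0%), with 11-concentration curve fits.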

For a further experiment, the system named is CP203. Put plainly: qHTS profiling for inhibitors of Plasmodium falciparum proliferation (AID 504749).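 For activity, negative = inhibition: 0% = DMSO vehicle and full inhibition = artemisinin control.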 Note: nearly all actives have a fitted effect of over 60% in size. Note: potency is the fitted concentration of half-maximal effect. As to conditions: P. falciparum in erythrocytes, SYBR Green DNA, 72 h; series mostly up to 28.7 µM. Summed up:
as §1

[4] abbreviates: measured here: PEO1 parental Z-AUC.
The mark [5] stands for this setting: TFE3-RCC UOK109 viability, measured here: UOK109 Z-AUC.
[6] abbreviates: TFE3-RCC viability, measured here: UOK124 Z-AUC.
Where [7] appears, read: TFE3-RCC viability, measured here: UOK145 Z-AUC.

Molecules are shown by their SMILES. Results filed as inconclusive are left out. Calls of active or inactive are those of the source. Unless noted, calls come from the whole dose curve; as a rule, active = well fitted inhibition curve with a large enough effect; inconclusive = small, poorly fitted or top-dose-only effect; inactive = flat fitted curve, though single readings scatter.

On to `Cc1[nH]c(=O)c(C#N)cc1-c1ccncc1`, for which the Z-AUC is -0.809 (inactive) in experiment [1], -0.611 in experiment [1] (setting [4]) and -0.635 in [1] (measured here: PEO4 Z-AUC). The activity, negative = inhibition in [2] (parasite line A) is -21.8% (inactive); in [2] (parasite line B), -1.27% (inactive). The Potency entry in the experiment with 3D7, in the experiment on 7G8, with AA1029, in the experiment on AS120, in the experiment on ATS189 and with ATS95 was “inactive” throughout. Also, the Potency result in the experiment with C2A, in the experiment with CP185, with CP191, in the experiment on CP192, in the experiment with CP194 and in the experiment with CP211 was “inactive” throughout. Further, the Potency entry with CP215, with CP217 and with CP237 was “inactive” each time. For the same molecule, the outcome in the experiment on CP201 was inactive.

For the molecule `CCc1ccc(CCOc2ccc(CC3SC(=O)NC3=O)cc2)nc1` (centres undefined), the Z-AUC in experiment [1] was 0.827 (inactive); in experiment [1] (setting [4]), 0.268; in [1] (measured here: PEO4 Z-AUC), 0.973. Besides, the z-score is 1.53 in [3] (setting [5]), 0.584 in experiment [3] (setting [6]) and 0.551 in experiment [3] (setting [7]). Moreover, the activity, negative = inhibition in experiment [2] (parasite line A) is 8.32% (inactive); in experiment [2] (parasite line B), 6.57% (inactive). For the same molecule, the Potency result with 3D7, in the experiment on 7G8, with AA1029, in the experiment with AS120, with ATS189 and with ATS95 was “inactive” in each case. The Potency entry with C2A, in the experiment on CP185, in the experiment with CP191, with CP192, in the experiment on CP194 and in the experiment on CP211 was “inactive” each time. The Potency result with CP215, in the experiment on CP217 and in the experiment with CP237 was “inactive” each time. Moreover, the result in the experiment with CP201 was inactive.

For `CC(C[N+](C)(C)C)OC(N)=O` (centres undefined), the figures for the Z-AUC in [1], in [1] (setting [4]) and in experiment [1] (measured here: PEO4 Z-AUC) were 1.18 (inactive), 1.37 and 1.64, respectively. The figures for the z-score in experiment [3] (setting [5]), in experiment [3] (setting [6]) and in experiment [3] (setting [7]) were 0.592, 0.666 and 0.688, respectively. In addition, the activity, negative = inhibition in [2] (parasite line A) was 8.36% (inactive); in experiment [2] (parasite line B), 9.26% (inactive). Besides, the Potency result with 3D7, in the experiment with 7G8, in the experiment on AA1029, with AS120, in the experiment on ATS189 and in the experiment on ATS95 was “inactive” each time. Besides, the Potency entry in the experiment on C2A, in the experiment with CP185, in the experiment on CP191, with CP192, with CP194 and in the experiment on CP211 was “inactive” in each case. In addition, the Potency entry in the experiment on CP215, with CP217 and in the experiment with CP237 was “inactive” in each case. Also, in the experiment on CP201, the call was inactive.

Regarding `NS(=O)(=O)c1cc2c(cc1Cl)NC=NS2(=O)=O`, the Z-AUC in [1] was 0.885 (inactive); in experiment [1] (setting [4]), 1.02; in [1] (measured here: PEO4 Z-AUC), 0.779. The values for the z-score in experiment [3] (setting [5]), in experiment [3] (setting [6]) and in [3] (setting [7]) were 0.178, 0.944 and 0.209, respectively. The activity, negative = inhibition in [2] (parasite line A) is 7.83% (inactive); in experiment [2] (parasite line B), 11% (inactive). The Potency entry in the experiment on 3D7, with 7G8, with AA1029, with AS120, in the experiment on ATS189 and in the experiment on ATS95 was “inactive” throughout. Also, the Potency result in the experiment with C2A, in the experiment with CP185, with CP191, with CP192, in the experiment with CP194 and in the experiment on CP203 was “inactive” in each case. The Potency entry in the experiment on CP211, with CP215, with CP217 and in the experiment with CP237 was “inactive” each time. Besides, the outcome in the experiment with CP201 was inactive.

As to `C1COC(NC(C2CC2)C2CC2)=N1`, the Z-AUC is -0.361 (inactive) in experiment [1], -0.558 in experiment [1] (setting [4]) and -0.616 in experiment [1] (measured here: PEO4 Z-AUC). Moreover, the z-score turned out to be 0.422 in [3] (setting [5]), 0.218 in experiment [3] (setting [6]) and 0.0437 in experiment [3] (setting [7]). Also, the results for the Potency (in experiment [2] (parasite line A); in the experiment on 7G8; in the experiment on AS120) were 7.94 µM (active), 12.6 µM (active) and 12.6 µM (active), respectively. Further, the Potency result in the experiment with 3D7, in the experiment with ATS189, in the experiment on CP185, with CP192 and in the experiment on CP211 was “inactive” throughout. The outcome in the experiment on CP201 was inactive.
